Assay outcomes deposited in PubChem by National Center for Advancing Translational Sciences (NCATS).
TRHR enhancer – TRH receptor (human) allosteric enhancement. P34981. TRHR cells, fluo-8 calcium fluorescence, EC20 TRH enhancement. enhancement, % at 2 µM. 0.66% of 360,000 active; in the data active means enhancement above about 30%
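TRHR-expressing cells loaded with fluo-8 calcium dye were read kinetically (ex 480/em 530) during compound addition, then stimulated with an EC20 of TRH (10 nM final). Enhancement of the Gq-mediated intracellular calcium response was scored.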
TRHR agonist – activates the human TRH receptor. P34981. TRHR cells, calcium flux fluo-8, FDSS agonist mode. activation, % at 2 µM. 0.18% of 360,000 active
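Read-out: compound-evoked intracellular calcium rise in TRHR cells, fluo-8 dye, kinetic FDSS fluorescence at 1 s/cycle following a 10-cycle baseline. Cells cultured overnight before dye loading (30 min–1.5 h, RT).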
D1 antag – antagonists of human D1 dopamine receptor; P21728; HEK293 TREx D1 cells, calcium flux, dopamine EC80; active compounds read low; activity change, negative = inhibition, % at 10 µM; 3.2% of 360,000 active; AID 504652; in the data active means activity change below about -30%
Target sequence (P21728 whole entry, looked up): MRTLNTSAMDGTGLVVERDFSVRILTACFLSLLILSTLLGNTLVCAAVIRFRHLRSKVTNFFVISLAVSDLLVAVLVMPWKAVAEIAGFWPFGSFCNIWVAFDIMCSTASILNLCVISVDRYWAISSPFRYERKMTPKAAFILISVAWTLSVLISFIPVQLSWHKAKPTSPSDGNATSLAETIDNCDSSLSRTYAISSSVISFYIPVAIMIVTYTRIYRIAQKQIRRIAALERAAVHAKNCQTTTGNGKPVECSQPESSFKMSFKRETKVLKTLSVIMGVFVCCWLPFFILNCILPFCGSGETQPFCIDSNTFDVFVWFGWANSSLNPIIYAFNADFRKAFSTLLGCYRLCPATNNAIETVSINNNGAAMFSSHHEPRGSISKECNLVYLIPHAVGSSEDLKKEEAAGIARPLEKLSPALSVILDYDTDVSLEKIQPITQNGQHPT
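Calcium flux readout: force-coupled, inducible Hek293 Trex D1 line, cells induced overnight at 30 C with tetracycline, dye-loaded 30–90 min at RT. Antagonism scored against EC80 dopamine challenge given 180 s after compound.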
D1 ag – activates the human D1 dopamine receptor | HEK293 T-REx D1 cells, calcium flux, agonist mode | 1% of 360,000 active | activation, % at 2 µM | P21728
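Tetracycline-induced HEK293 TREx D1 cells, force-coupled to calcium signalling, were dye-loaded with a no-wash calcium kit. Compound was pin-added after a 10 s baseline. Fluorescence was read kinetically at 1 cycle/s for 180 s, with calcium rises flagged as agonism.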
D1 potentiator – human D1 dopamine receptor positive modulation; HEK293 TREx D1 cells, calcium flux, dopamine EC20 potentiation; potentiation, % at 10 µM; 0.036% of 360,000 active; P21728; in the data active means potentiation above about 30%
Each line names hits and unclear results; the compound was inactive in the other large screens; ! = a repeat was not active. Rows were chosen to be rich in hits. Some 4.6% of all compounds tested hit in one or more screens of this group. Unless noted, no stated cut-off is given here; in the data, active means activation above about 30%; inactive means the rest.

CCOc1ccc(C2=NNC(c3cccs3)=Nc3ccc(OC)cc32)cc1	D1 antag -38
COC(=O)c1cc(=O)n(CCc2ccccc2)c(=Nc2ccc(F)cc2)s1	none
O=C(CCN1C(=O)S/C(=C/c2ccccc2)C1=O)Nc1ccc(C(=O)O)c(O)c1	D1 ag 55
COc1cccc(NC(=O)Nc2nc(SC(C)(C)C)ns2)c1	D1 antag -40.2
Cc1ccc(OCC(=O)c2cc(C)n(CC(F)(F)F)c2C)c([N+](=O)[O-])n1	none
c1ccc(CC2CCN(c3ncnc4sccc34)CC2)cc1	D1 ag 37.7
CCc1ccc2c(Cl)c(C(=O)N/N=C/c3c[nH]c4ccccc34)sc2c1	none
CCOc1ccc(C(=O)Nc2ccc(N3CCN(C)CC3)cc2)cc1Br	D1 antag -35
COc1cccc(-c2oc3ccc(C)cc3c(=O)c2O)c1	D1 ag 61
CCOC(=O)c1c(C)[nH]c(C)c1S(=O)(=O)N1CCN(c2cccc(C(F)(F)F)c2)CC1	none
CCOc1ccccc1C1CC(=O)Nc2cc3c(cc21)OCO3 (stereo not given)	none
Cc1nc2ccccc2n1S(=O)(=O)c1ccc(Br)cc1	D1 antag -44
COc1ccc(CC(=O)OCC(=O)c2ccc(OC)c(OC)c2)cc1	D1 antag -31.1
CCCOc1ccc(S(=O)(=O)NCc2ccc(OC)cc2)cc1	D1 antag -43.9
FC(F)(F)C(F)(F)C(F)(F)c1nnc2ccc(N3CCOCC3)nn12	D1 antag -73
O=S(=O)(c1ccc(-c2ccccc2)cc1)N1CCCCC1	D1 antag -35.5
COc1ccc(CC(=O)NCc2nc3cccnc3n2Cc2ccc(C)cc2)cc1	none
COc1ccc(CNC2CCN(Cc3ccccc3)CC2)cc1	D1 ag 32.2
CSc1ccc(/C=C/C(=O)OCC(=O)N2CCN(S(=O)(=O)c3ccc(C)cc3C)CC2)cc1	D1 antag -33
Cc1ccc(/C=C/C(=O)OCC(=O)Nc2ccccc2Sc2ccccc2)cc1	D1 ag 32
O=C(CCSc1ccccc1Cl)Nc1cccc([N+](=O)[O-])c1	D1 antag -35
CCCN1CCc2c(sc(NC(=O)c3ccc(S(=O)(=O)N(C)c4ccccc4)cc3)c2C(N)=O)C1	TRHR agonist 63, D1 ag 133
CCOC(=O)c1c(NC(=O)CN2CCN(C(=O)c3ccco3)CC2)sc(C)c1C	D1 antag -32, D1 ag 126
COCCc1nn2c(=O)cc(COC(=O)COc3ccc(F)cc3)nc2s1	none
CC(C)(C)C1CCC(OCC(O)CN2CCCC2)CC1 (stereo not given)	D1 ag 33.2
CN(C)CCCC1(c2ccc(F)cc2)OCc2cc(C#N)ccc21 (stereo not given)	D1 antag -52!
Cc1ccc(NS(=O)(=O)c2ccc(C)c(NC(=O)COc3ccccc3)c2)c(C)c1	D1 antag -46
Fc1ccc(-c2nn(-c3ccccc3)cc2CNCc2ccccc2)cc1	none
Cc1ccc(N(CCC#N)C(=O)COC(=O)c2ccccc2SCC(=O)N2CCCC2)cc1	none
N#CC(C#N)=C1C=C2C=C(N3CCCCC3)CCC2CC1 (stereo not given)	TRHR agonist 248.7, D1 ag 671.3
CC(C)(C)C1CCc2c(sc(NC(=O)c3cccc(Cl)c3)c2C(=O)NCc2ccco2)C1 (stereo not given)	none
CCOC(=O)Cn1c(=O)n(C2CCCCC2)c2nc(-c3ccc(Cl)cc3)nc(C(N)=O)c21	none
COc1ccc(NC(=S)NCc2ccccc2Cl)c(OC)c1	D1 antag -33
Cc1ccc(S(=O)(=O)N2CCCCC2)cc1	none
CCOc1ccccc1CNc1ncnc2onc(-c3ccc(F)cc3)c12	none
COc1ccc(Br)cc1CN(C)CC(=O)Nc1cc(Cl)ccc1Cl	D1 antag -31
CSc1cccc(NC(=S)Nc2cc(C)ccc2C)c1	D1 antag -40.2
O=C(Nc1ccc(N2CCCC2)c(Cl)c1)c1ccco1	none
Cc1ccc(S(=O)(=O)NNC(=O)c2sccc2-n2cccc2)cc1	D1 antag -42.9
Cc1ccc(S(=O)(=O)N2CCN(C(=O)C3CCCO3)CC2)cc1 (stereo not given)	none
COc1ccc(CNC(=O)C(C)Sc2ccc(S(=O)(=O)N3CCOCC3)cn2)cc1 (stereo not given)	D1 antag -31.7
COc1cc(C2CC(=O)N(Cc3ccc(F)cc3)c3ccccc3S2)cc(OC)c1OC (stereo not given)	none
CCOC(=O)c1ccc(NC(=O)CN2CCN(C(=O)c3ccco3)CC2)cc1	none
Cc1ccc(S(=O)(=O)NCCc2ccncc2)cc1	none
COc1ccc(S(=O)(=O)N2CCC(C(=O)N[C@@H](C)C(=O)NCc3ccc(F)cc3)CC2)cc1	D1 antag -34.9
COc1ccc(Nc2cc(C(=O)NCCCN(C)C3CCCCC3)c3ccccc3n2)c(OC)c1	D1 ag 34
CN(C(=O)CSc1nc2ccccc2n1CC(=O)N(C)C1CCCCC1)c1ccc(F)cc1	none
CC(=O)c1cccc(NC(=O)CSc2nnc3ccc(-c4ccc(C)cc4)nn23)c1	none (no result: D1 antag)
Cc1ccc(NC(=O)c2ccc3[nH]c(=O)c(=O)[nH]c3c2)nc1	none
C/C(=N\NS(=O)(=O)c1ccccc1)c1ccccc1	none
CC1(C)OC(C)(C)/C(=C\c2ccc(OCC(N)=O)cc2)C1=O	D1 antag -66
CCOc1ccccc1-c1nc(CN2CCCN(C(=O)c3ccco3)CC2)c(C)o1	D1 antag -67
O=C1COc2ccc(C(=O)COC(=O)CCSc3ccc(Cl)cc3)cc2N1	none
NS(=O)(=O)c1ccc(CCNC(=O)C2CCN(S(=O)(=O)c3c(Cl)cccc3Cl)CC2)cc1	TRHR enhancer 36
Cc1ccc2c(c1)c1c(c(=O)n(Cc3ccccc3)c(=O)n1CC(=O)NCc1ccccc1Cl)n2C	none
COc1ccccc1N1CCN(CCCNC(=O)c2cnn(-c3cccc(Cl)c3)c2C2CCN(C(=O)OC(C)(C)C)CC2)CC1	D1 antag -31
CC(C)CN(C(=O)COC(=O)c1ccccc1SCC(=O)NC1CCCCCC1)C1CCS(=O)(=O)C1 (stereo not given)	D1 antag -41.8
O=c1c2cc3c(nc2ncn1Cc1ccccc1F)CCCC3	none
O=C(COC(=O)c1c2c(nc3ccccc13)/C(=C/c1ccco1)CC2)NC1CCCC1	D1 antag -49
COC(CC(=O)NNC(=S)Nc1ccc(Cl)cc1)OC	D1 antag -30
COc1ccc(-n2c3c(c(=O)[nH]c2=O)C(NC(=O)c2ccccc2Cl)(C(F)(F)F)C(=O)N3)cc1 (stereo not given)	none
